The values below come from PubChem BioAssay AID725 (NMMLSC, 2007).

Hit rate of the full screen: of about 1,300 compounds, fewer than 10 were called active. Only a sample is shown. A number with no mark means an inactive call. The rule behind the calls is not given here.

The target of this test is N-formyl peptide receptor 2 (Homo sapiens) (UniProt P25090). Nature of the test: FPRL1 fluorescent ligand binding inhibitors, primary screen, selectivity assay for FPR ligand SAR project, cell-based, flow cytometry, HTS counterscreen (AID 725). To be noted: FPRL1-expressing cells, active compounds read high, concentration not given here. A general note: A flow cytometer gives signals particle by particle.
N-formyl peptide receptor 2 (Homo sapiens), sequence (P25090 whole entry, looked up): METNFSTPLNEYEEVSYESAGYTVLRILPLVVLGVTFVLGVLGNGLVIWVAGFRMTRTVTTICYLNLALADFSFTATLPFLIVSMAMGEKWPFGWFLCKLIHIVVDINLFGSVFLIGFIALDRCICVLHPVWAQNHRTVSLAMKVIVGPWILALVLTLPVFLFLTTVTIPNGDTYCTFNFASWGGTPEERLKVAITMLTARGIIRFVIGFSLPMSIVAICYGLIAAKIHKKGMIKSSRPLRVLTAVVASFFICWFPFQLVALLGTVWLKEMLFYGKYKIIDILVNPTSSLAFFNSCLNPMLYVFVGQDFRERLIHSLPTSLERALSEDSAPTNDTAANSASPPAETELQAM
On to `CCOC(=O)C1NN=C(C(=O)c2ccc(OC)cc2)C1c1ccccc1` (centres undefined), for which the inhibition was 3.5%. Regarding `COC(=O)c1ccc(-c2ccco2)n1CC(=O)Nc1c(C)cc(C)cc1C`, the inhibition was -13.6%. With `CCC(Sc1nc2ncccc2o1)C(=O)Nc1ccccc1OC` (centres undefined), the inhibition was -16.4%. As to `CCn1c2c(c(=O)n3ncc(C(=O)O)c13)CN(Cc1ccccc1)CC2`, the inhibition was 9.1%. With `CCOC(=O)c1c(NC(=O)c2ccccc2Cl)sc2c1CCC2` the figure was 0%; with `Cc1cccc(C(CC(=O)O)NS(=O)(=O)c2ccc(C)cc2C)c1` (centres undefined), -12.7%.

As to `CN(C)CCCN1C(=O)C(O)=C(C(=O)c2ccco2)C1c1ccccc1` (centres undefined), the inhibition was 9.4%.

Turning to `Nc1nonc1-c1nc2ccccc2n1CC(=O)Nc1ccccc1Cl`, the inhibition was -1.8%. Take `COc1ccc(C2C(C(=O)c3cccs3)=C(O)C(=O)N2Cc2cccnc2)cc1OC` (centres undefined): the inhibition is -3.8%.

As for `CC(O)CN1C(=O)C(=O)/C(=C(\O)c2ccccc2)C1c1cccnc1` (centres undefined), the inhibition was 1.7%. With `CCOc1ccc(N(C)C(=O)[C@H]2[C@@H]3C[C@@H]4[C@H]2C(=O)O[C@@H]4C3)cc1` the figure was 19.5%.

Consider `CCCCn1c(=O)c2oc3ccccc3c2n(Cc2cccc(C)c2)c1=O`, for which the inhibition was -15.7%. For `CCOC(=O)c1c(NC(=O)c2ccc(Cl)cc2)sc2c1CCC(C)C2` (centres undefined), the inhibition is -4.7%. With `CCc1cc2c(=O)c(-c3ccc4c(c3)OCO4)c(C(F)(F)F)oc2c(CN(C)C)c1O` the figure was -3%; with `COC(=O)c1c(NC(=O)c2cccs2)sc(C)c1C`, 1.5%. Under `O=C(Oc1ccc2c(=O)c(Oc3ccccc3Br)c(C(F)(F)F)oc2c1)c1cccs1` stands -1.4%; under `CN1C(=O)C2(/C(=C(/O)c3ccccc3)C(=O)C(=O)N2CC2CCCO2)c2ccccc21` (centres undefined), -3.7%; under `COc1ccc(C2C(C(=O)c3ccc(C)o3)=C(O)C(=O)N2Cc2cccnc2)cc1OC` (centres undefined), 2.3%. Under `CCOc1cc(C2C(C(=O)c3ccco3)=C(O)C(=O)N2CC2CCCO2)ccc1O` (centres undefined) stands 0.5%; under `Cc1ccc(N2C(=O)CSC2c2ccc(C(C)(C)C)cc2)cc1C` (centres undefined), -24.8%; under `Cc1ccc(N2C(=O)CSC2c2ccc(C(C)(C)C)cc2)cc1F` (centres undefined), -16.2%. For `O=C(O)CCN1C(=O)C(=O)/C(=C(/O)c2ccccc2)C1c1ccc(Br)cc1` (centres undefined), the inhibition was -4.1%. With `CC(C)c1ccc(C2/C(=C(\O)c3ccccc3)C(=O)C(=O)N2CCC(=O)O)cc1` (centres undefined), the inhibition was 7.3%. With `Cc1ccc(C)c(-c2n[nH]n3c2nc(=O)c2ccccc23)c1`, the inhibition was -23.5%.

The inhibition is the drop in the measured response relative to a control, in per cent.
